# Experiments:
# Test in all cases: DAPPL (digital affinity profiling via proximity ligation, sequencing); 10 mM Tris-HCl pH 7.5, 50 mM NaCl, 1 mM DTT, 4% glycerol, room temperature, 30 min; GST-TFs on glutathione beads, 16-mer random dsDNA library, 0.1% formaldehyde crosslink after washing; high values mean tight binding
# [1] = molecular target: T1, FLI1 (Homo sapiens, UniProt Q01543 1-452); settings: protein: recombinant; tags: N-terminal GST; dsDNA, one strand shown
# T1 sequence: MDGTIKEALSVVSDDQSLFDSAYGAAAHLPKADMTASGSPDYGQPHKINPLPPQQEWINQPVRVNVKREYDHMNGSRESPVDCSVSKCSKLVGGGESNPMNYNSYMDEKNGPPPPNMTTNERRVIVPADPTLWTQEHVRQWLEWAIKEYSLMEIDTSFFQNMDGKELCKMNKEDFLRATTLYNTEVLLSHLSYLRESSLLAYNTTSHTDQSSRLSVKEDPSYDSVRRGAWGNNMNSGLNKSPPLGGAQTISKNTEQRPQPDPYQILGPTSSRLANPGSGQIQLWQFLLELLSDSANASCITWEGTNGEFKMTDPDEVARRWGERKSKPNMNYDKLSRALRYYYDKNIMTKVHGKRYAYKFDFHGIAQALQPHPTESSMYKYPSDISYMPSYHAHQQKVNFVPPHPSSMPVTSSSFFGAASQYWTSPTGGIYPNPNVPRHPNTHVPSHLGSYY
# Outline: (§1)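 Human transcription factors were made in yeast as GST fusions, captured on glutathione beads and barcoded with DNA. With a tag-only sample included, the pool was incubated with 200 nmole of a random double-stranded 16-mer DNA library in Tris/NaCl/DTT/glycerol buffer at room temperature for 30 min, then crosslinked with 0.1% formaldehyde after washing, ligated by proximity, amplified and sequenced. For binding signal, each hexamer's read frequency for a factor is divided by its frequency for the tag-only sample.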
# [2] = molecular target: T2, ELK1 (Homo sapiens, UniProt P19419 1-428); settings: protein: recombinant; tags: N-terminal GST; dsDNA, one strand shown
# T2 sequence: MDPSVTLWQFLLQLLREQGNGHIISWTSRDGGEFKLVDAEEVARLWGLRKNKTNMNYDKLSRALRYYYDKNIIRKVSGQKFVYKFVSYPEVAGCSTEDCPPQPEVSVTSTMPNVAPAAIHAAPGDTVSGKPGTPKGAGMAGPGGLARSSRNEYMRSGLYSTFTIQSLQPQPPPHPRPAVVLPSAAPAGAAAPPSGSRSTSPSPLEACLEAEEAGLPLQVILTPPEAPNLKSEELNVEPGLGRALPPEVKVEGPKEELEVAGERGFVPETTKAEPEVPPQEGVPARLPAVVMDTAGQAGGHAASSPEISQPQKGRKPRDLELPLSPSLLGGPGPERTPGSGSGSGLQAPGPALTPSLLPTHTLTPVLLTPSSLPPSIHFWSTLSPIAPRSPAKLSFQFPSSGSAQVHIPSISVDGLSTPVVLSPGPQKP
# Outline: as §1
# [3] = molecular target: T3, GABPA (Homo sapiens, UniProt Q06546 1-454); settings: protein: recombinant; tags: N-terminal GST; dsDNA, one strand shown
# T3 sequence: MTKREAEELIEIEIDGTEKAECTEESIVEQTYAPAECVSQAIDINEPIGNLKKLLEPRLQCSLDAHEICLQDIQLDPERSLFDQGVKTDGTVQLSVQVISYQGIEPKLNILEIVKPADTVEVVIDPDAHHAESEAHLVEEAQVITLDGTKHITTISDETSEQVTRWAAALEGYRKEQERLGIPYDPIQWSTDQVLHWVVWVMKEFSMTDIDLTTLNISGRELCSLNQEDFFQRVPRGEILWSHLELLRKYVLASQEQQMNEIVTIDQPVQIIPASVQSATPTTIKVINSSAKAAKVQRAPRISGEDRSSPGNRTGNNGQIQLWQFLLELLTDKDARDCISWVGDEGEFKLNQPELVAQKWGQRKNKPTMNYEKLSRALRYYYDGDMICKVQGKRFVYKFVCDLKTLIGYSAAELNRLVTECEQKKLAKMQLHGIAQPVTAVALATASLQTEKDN
# Outline: as §1
# [4] = molecular target: T4, ERG (Homo sapiens, UniProt P11308 1-479); settings: protein: recombinant; tags: N-terminal GST; dsDNA, one strand shown
# T4 sequence: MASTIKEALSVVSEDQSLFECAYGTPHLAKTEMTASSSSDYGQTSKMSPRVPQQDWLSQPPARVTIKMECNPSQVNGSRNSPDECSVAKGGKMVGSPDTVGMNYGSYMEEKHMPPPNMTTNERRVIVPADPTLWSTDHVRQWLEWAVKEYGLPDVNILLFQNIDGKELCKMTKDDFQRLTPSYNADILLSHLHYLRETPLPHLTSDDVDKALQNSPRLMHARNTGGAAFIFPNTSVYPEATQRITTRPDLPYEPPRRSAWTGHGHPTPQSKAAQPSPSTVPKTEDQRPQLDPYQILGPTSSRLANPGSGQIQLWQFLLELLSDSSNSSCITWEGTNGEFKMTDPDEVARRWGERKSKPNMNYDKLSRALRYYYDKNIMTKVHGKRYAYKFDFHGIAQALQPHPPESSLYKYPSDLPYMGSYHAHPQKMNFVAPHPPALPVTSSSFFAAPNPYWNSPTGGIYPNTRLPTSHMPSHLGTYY
# Outline: as §1
# [5] = molecular target: ELF1 (Homo sapiens, UniProt P32519 1-619); settings: protein: recombinant; tags: N-terminal GST; dsDNA, one strand shown
# Outline: as §1
# [6] = molecular target: T5, EHF (Homo sapiens, UniProt Q9NZC4 1-300); settings: protein: recombinant; tags: N-terminal GST; dsDNA, one strand shown
# T5 sequence: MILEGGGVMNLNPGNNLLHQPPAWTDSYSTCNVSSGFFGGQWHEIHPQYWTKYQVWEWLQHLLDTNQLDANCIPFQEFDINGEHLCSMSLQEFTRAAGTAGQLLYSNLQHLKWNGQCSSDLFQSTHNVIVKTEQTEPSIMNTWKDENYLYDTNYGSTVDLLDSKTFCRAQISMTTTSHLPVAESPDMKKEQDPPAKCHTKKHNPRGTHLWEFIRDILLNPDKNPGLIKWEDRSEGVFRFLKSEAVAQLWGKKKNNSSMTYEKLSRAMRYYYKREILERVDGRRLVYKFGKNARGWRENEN
# Outline: as §1
# [7] = molecular target: SPI1 (Homo sapiens, UniProt P17947 1-270); settings: protein: recombinant; tags: N-terminal GST; dsDNA, one strand shown
# Outline: as §1
# [8] = molecular target: SPIB (Homo sapiens, UniProt Q01892 1-262); settings: protein: recombinant; tags: N-terminal GST; dsDNA, one strand shown
# Outline: as §1
# [9] = molecular target: T6, ELK3 (Homo sapiens, UniProt P41970 1-407); settings: protein: recombinant; tags: N-terminal GST; dsDNA, one strand shown
# T6 sequence: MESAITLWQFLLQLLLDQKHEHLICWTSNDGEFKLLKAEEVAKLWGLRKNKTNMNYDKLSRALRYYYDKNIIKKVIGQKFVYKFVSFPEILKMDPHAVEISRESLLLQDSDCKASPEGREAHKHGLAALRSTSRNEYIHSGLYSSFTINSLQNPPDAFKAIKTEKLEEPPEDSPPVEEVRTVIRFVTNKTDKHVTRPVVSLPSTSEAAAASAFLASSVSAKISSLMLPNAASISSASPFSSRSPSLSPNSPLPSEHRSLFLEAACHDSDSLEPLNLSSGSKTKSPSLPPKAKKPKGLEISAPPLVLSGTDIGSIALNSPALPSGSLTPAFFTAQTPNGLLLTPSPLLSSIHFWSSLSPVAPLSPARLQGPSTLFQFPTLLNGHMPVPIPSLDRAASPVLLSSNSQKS
# Outline: as §1
# [10] = molecular target: T7, FEV (Homo sapiens, UniProt Q99581 1-238); settings: protein: recombinant; tags: N-terminal GST; dsDNA, one strand shown
# T7 sequence: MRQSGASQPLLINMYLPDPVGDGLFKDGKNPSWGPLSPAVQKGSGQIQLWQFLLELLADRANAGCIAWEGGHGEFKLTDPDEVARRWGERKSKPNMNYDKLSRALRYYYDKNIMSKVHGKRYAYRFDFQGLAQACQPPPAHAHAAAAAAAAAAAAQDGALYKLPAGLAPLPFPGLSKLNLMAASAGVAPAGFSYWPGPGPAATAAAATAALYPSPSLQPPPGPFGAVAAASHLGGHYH
# Outline: as §1
# [11] = molecular target: ETV5 (Homo sapiens, UniProt P41161 1-510); settings: protein: recombinant; tags: N-terminal GST; dsDNA, one strand shown
# Outline: as §1
# [12] = molecular target: HSF1 (Homo sapiens, UniProt Q00613 1-529); settings: protein: recombinant; tags: N-terminal GST; chain copies: 3; dsDNA, one strand shown
# Outline: as §1
# [13] = molecular target: T8, SPIC (Homo sapiens, UniProt Q8N5J4 1-248); settings: protein: recombinant; tags: N-terminal GST; dsDNA, one strand shown
# T8 sequence: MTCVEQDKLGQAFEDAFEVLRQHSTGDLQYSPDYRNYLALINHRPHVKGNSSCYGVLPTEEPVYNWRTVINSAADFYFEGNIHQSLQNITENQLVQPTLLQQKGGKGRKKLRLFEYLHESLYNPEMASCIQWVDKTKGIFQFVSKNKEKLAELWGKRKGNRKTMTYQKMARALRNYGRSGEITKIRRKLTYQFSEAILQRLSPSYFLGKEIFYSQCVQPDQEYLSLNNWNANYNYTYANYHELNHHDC
# Outline: as §1
# [14] = molecular target: ELF4 (Homo sapiens, UniProt Q99607 1-663); settings: protein: recombinant; tags: N-terminal GST; dsDNA, one strand shown
# Outline: as §1
# [15] = molecular target: T9, ELK4 (Homo sapiens, UniProt P28324-2 1-405); settings: protein: recombinant; tags: N-terminal GST; dsDNA, one strand shown
# T9 sequence: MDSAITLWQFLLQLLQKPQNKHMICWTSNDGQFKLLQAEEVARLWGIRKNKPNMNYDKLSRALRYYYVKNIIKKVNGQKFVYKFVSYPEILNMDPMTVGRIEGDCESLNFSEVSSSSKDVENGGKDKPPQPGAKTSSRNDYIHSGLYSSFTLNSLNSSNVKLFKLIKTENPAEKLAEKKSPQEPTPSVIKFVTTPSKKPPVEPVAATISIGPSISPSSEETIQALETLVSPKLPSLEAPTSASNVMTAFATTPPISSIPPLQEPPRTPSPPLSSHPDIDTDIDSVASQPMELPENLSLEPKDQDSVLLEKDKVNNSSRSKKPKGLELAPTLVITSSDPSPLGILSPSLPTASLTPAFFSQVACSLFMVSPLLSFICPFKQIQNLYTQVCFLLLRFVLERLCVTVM
# Outline: as §1
# [16] = molecular target: T10, ETV2 (Homo sapiens, UniProt O00321 1-342); settings: protein: recombinant; tags: N-terminal GST; dsDNA, one strand shown
# T10 sequence: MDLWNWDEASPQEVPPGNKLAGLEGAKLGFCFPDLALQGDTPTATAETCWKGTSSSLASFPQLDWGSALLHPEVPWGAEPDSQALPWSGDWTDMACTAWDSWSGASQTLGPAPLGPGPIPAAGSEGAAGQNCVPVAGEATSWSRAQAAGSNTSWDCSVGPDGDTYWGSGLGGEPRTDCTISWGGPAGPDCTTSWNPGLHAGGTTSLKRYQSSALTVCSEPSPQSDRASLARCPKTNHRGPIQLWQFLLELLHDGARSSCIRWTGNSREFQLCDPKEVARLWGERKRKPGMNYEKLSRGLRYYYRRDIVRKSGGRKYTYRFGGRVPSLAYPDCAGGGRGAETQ
# Outline: as §1
# [17] = molecular target: T11, ELF3 (Homo sapiens, UniProt P78545 1-371); settings: protein: recombinant; tags: N-terminal GST; dsDNA, one strand shown
# T11 sequence: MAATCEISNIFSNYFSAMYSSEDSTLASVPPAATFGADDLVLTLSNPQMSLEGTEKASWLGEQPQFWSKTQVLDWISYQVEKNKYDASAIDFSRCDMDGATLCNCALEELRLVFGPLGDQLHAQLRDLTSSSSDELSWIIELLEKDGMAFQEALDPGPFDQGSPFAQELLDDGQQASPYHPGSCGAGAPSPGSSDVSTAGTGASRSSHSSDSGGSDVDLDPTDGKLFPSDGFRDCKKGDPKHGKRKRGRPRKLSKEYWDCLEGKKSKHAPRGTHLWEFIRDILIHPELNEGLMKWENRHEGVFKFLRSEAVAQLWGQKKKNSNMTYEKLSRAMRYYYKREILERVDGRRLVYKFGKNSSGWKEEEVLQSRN
# Outline: as §1
# [18] = molecular target: CRX (Homo sapiens, UniProt O43186 1-299); settings: protein: recombinant; tags: N-terminal GST; dsDNA, one strand shown
# Outline: as §1
# [19] = molecular target: ETV1 (Homo sapiens, UniProt P50549 1-477); settings: protein: recombinant; tags: N-terminal GST; dsDNA, one strand shown
# Outline: as §1
# Chain of CRX (O43186 whole entry): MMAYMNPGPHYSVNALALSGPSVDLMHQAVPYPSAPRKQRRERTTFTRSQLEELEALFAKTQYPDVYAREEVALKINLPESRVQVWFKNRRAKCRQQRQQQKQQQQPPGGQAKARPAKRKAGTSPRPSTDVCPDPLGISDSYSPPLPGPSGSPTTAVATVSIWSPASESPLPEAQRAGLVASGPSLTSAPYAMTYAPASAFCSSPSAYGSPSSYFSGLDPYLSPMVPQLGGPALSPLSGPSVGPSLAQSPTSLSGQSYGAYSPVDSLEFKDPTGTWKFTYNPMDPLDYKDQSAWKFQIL
# Chain of ETV1 (P50549 whole entry): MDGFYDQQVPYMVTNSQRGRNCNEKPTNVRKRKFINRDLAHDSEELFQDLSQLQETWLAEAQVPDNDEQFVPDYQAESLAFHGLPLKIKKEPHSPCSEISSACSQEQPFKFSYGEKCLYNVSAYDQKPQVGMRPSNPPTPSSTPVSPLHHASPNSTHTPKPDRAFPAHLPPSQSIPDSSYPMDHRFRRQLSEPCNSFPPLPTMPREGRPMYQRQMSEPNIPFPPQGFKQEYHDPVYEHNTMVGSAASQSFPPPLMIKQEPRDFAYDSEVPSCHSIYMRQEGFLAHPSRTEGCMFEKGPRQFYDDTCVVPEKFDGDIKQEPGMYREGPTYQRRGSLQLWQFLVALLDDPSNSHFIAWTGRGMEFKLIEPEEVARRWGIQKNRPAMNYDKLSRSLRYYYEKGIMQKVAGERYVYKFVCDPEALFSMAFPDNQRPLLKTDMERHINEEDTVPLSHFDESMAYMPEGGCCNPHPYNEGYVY
# Chain of ETV5 (P41161 whole entry): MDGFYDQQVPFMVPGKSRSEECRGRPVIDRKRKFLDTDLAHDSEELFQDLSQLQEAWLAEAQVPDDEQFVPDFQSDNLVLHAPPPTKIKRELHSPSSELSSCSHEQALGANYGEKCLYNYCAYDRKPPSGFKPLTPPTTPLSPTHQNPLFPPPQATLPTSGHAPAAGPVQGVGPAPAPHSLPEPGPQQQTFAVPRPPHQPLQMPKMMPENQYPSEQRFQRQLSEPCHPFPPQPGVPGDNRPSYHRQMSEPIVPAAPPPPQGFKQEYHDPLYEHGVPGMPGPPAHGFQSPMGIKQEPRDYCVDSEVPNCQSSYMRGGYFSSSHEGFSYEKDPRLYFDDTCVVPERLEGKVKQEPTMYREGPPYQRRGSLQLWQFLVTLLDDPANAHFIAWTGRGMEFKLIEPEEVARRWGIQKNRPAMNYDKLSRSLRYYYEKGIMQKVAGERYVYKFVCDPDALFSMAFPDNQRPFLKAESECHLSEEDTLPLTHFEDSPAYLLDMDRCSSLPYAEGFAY
# Chain of SPIB (Q01892 whole entry): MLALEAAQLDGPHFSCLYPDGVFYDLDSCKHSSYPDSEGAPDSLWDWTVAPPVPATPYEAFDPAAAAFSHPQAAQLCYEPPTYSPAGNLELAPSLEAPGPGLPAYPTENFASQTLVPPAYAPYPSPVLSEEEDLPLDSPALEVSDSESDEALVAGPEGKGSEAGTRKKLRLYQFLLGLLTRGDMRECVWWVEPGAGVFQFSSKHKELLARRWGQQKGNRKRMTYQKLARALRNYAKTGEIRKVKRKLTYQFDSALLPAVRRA
# Chain of ELF1 (P32519 whole entry): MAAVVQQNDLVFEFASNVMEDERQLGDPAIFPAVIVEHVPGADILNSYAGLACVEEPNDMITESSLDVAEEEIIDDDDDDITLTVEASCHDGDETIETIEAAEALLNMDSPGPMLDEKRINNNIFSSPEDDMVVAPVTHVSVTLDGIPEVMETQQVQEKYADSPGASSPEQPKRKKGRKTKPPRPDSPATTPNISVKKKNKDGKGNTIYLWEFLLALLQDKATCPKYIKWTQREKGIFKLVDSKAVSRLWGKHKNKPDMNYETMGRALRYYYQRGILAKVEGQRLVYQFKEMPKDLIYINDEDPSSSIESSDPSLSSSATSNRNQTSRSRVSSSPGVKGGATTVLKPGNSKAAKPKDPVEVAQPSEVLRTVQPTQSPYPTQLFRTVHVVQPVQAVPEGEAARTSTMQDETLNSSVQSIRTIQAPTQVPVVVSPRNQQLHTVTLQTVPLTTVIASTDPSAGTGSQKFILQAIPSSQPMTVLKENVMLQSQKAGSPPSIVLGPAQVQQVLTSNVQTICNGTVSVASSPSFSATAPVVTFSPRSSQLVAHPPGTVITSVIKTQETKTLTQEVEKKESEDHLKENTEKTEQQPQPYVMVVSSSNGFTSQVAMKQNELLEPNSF
# Chain of ELF4 (Q99607 whole entry): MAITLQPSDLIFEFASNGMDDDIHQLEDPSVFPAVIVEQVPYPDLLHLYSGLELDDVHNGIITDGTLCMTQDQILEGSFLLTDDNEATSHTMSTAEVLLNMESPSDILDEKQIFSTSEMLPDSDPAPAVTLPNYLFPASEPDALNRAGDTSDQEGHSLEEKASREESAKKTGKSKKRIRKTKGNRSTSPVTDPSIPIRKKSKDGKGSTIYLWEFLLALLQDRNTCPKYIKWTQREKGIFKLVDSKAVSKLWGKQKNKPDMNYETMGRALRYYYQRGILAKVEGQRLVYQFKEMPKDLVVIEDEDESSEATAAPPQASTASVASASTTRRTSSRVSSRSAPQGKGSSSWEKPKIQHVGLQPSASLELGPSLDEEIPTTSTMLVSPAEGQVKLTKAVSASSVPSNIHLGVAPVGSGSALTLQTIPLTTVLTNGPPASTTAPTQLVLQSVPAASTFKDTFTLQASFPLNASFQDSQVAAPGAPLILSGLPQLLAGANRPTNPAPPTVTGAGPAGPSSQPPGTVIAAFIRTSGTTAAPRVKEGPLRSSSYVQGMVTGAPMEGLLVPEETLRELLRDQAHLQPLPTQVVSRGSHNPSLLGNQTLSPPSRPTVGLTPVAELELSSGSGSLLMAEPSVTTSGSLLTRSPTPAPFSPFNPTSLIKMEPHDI
# Chain of HSF1 (Q00613 whole entry): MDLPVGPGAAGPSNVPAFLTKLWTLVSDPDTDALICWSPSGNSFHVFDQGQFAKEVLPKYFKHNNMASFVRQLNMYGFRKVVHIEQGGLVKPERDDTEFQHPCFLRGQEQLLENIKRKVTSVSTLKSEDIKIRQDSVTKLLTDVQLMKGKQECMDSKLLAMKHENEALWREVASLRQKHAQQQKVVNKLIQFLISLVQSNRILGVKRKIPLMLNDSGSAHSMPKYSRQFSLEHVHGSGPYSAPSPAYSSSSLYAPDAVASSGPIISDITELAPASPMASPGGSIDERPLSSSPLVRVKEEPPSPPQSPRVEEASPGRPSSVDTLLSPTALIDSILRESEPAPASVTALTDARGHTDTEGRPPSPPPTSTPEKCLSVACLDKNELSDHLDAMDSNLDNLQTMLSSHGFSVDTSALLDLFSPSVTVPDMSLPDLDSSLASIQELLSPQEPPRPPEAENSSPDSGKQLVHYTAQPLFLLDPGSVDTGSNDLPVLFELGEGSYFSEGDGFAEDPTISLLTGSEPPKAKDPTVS
sequence,measurement,setting,value
ATGTAT,binding signal,[1],"1.34 fold enrichment (6-mer frequency, TF over GST control)"
same,binding signal,[2],"1.32 fold enrichment (6-mer frequency, TF over GST control)"
same,binding signal,[3],"1.27 fold enrichment (6-mer frequency, TF over GST control)"
same,binding signal,[4],"1.35 fold enrichment (6-mer frequency, TF over GST control)"
same,binding signal,[5],"1.3 fold enrichment (6-mer frequency, TF over GST control)"
same,binding signal,[6],"1.28 fold enrichment (6-mer frequency, TF over GST control)"
same,binding signal,[7],"1.28 fold enrichment (6-mer frequency, TF over GST control)"
same,binding signal,[8],"1.32 fold enrichment (6-mer frequency, TF over GST control)"
same,binding signal,[9],"1.36 fold enrichment (6-mer frequency, TF over GST control)"
same,binding signal,[10],"1.31 fold enrichment (6-mer frequency, TF over GST control)"
same,binding signal,[11],"1.33 fold enrichment (6-mer frequency, TF over GST control)"
same,binding signal,[12],"1.18 fold enrichment (6-mer frequency, TF over GST control)"
same,binding signal,[13],"1.25 fold enrichment (6-mer frequency, TF over GST control)"
same,binding signal,[14],"1.43 fold enrichment (6-mer frequency, TF over GST control)"
same,binding signal,[15],"1.57 fold enrichment (6-mer frequency, TF over GST control)"
same,binding signal,[16],"1.3 fold enrichment (6-mer frequency, TF over GST control)"
same,binding signal,[17],"1.35 fold enrichment (6-mer frequency, TF over GST control)"
same,binding signal,[18],"1.24 fold enrichment (6-mer frequency, TF over GST control)"
same,binding signal,[19],"1.42 fold enrichment (6-mer frequency, TF over GST control)"

# From article PMC7862700, “An all-to-all approach to the identification of sequence-specific readers for epigenetic DNA modifications on cytosine”
